Assay [1] can be described thus: A CellTox Green Cytotoxicity Assay to monitor cytotoxicity in HEK293 cells - 40 hour (AID 1224871). Further: nearly all actives have a fitted effect of over 45% in size. Further: potency means the concentration at half of the fitted maximal effect. Conditions: CellTox Green fluorescence; series mostly up to 76.8 µM. The procedure, abridged:
(§1)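 Dead-cell fluorescence measured kinetically: asymmetric cyanine dye, HEK293, 600 cells/well, 5 h settle, 23 nL cpd/DMSO, 37 C, reads 0–40 h every 8 h.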

A short description of assay [2]: qHTS RealTime-Glo MT Cell Viability Assay in HEK293 cells - 16 hour (AID 1224872). Further: nearly all actives have a fitted effect of over 50% in size. Further: potency means the concentration at half of the fitted maximal effect. On activity change, negative = cytotoxicity: top concentration of the series differs between compounds. Conditions: RealTime-Glo luminescence; series mostly up to 76.8 µM. The essentials: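 Quantitative high-throughput screen of the Tox21 10K library in HEK293: cells and RealTime-Glo reagents plated together, compound added at 5 h, luminescence monitored through 40 h at 37 C.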
A short description of assay [3]: qHTS RealTime-Glo MT Cell Viability Assay in HepG2 cells - 8 hour (AID 1224873). Further: nearly all actives have a fitted effect of over 55% in size. Conditions: RealTime-Glo luminescence; series mostly up to 76.8 µM. The procedure, abridged:
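HepG2 cells mixed with RealTime-Glo MT reagents (NanoLuc plus cell-permeant prosubstrate) were seeded at 600 cells/well, incubated 5 h at 37 C/5% CO2, then pinned with compounds in DMSO; nonlytic luminescence tracked viability during 40 h treatment.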

The nature of assay [4]: qHTS RealTime-Glo MT Cell Viability Assay in HEK293 cells - 40 hour (AID 1224874). Further: nearly all actives have a fitted effect of over 50% in size. Conditions: RealTime-Glo luminescence; max response: stronger effect = lower value. The procedure, abridged:
(§2)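 600 HEK293 cells per well, dispensed already mixed with RealTime-Glo MT reagents. Compound dosing came 5 h later. The same wells were read for luminescence at 0, 8, 16, 24, 32 and 40 h of exposure at 37 C.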
A general note: In qHTS, concentration-response curves come from the screen itself.

A short description of assay [5]: A CellTox Green Cytotoxicity Assay to monitor cytotoxicity in HEK293 cells - 24 hour (AID 1224875). Further: nearly all actives have a fitted effect of over 45% in size. Further: potency means the concentration at half of the fitted maximal effect. The following applies: CellTox Green fluorescence; series mostly up to 76.8 µM. The procedure, abridged:
as §1

A short description of assay [6]: qHTS RealTime-Glo MT Cell Viability Assay in HepG2 cells - 32 hour (AID 1224877). Further: nearly all actives have a fitted effect of over 55% in size. Further: potency means the concentration at half of the fitted maximal effect. The following applies: RealTime-Glo luminescence; series mostly up to 76.8 µM. The procedure, abridged:
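Compound treatment began 5 h after plating HepG2 cells (600/well) with NanoLuc luciferase and prosubstrate. Plates stayed at 37 C for 40 h; luminescence was captured at six time points, 0 h through 40 h.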

The nature of assay [7]: qHTS RealTime-Glo MT Cell Viability Assay in HEK293 cells - 0 hour (AID 1224880). Further: top concentration of the series differs between compounds; nearly all actives have a fitted effect of over 45% in size. The following applies: RealTime-Glo luminescence; series mostly up to 76.8 µM. The procedure, abridged:
as §2

The nature of assay [8]: A CellTox Green Cytotoxicity Assay to monitor cytotoxicity in HepG2 cells - 16 hour (AID 1224876). Further: nearly all actives have a fitted effect of over 45% in size. Further: potency means the concentration at half of the fitted maximal effect. Conditions: CellTox Green fluorescence; series mostly up to 76.8 µM. The essentials:
(§3)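 First, HepG2 cells (600/well) mixed with reagent were plated; second, after 5 h at 37 C they received compounds via pintool; third, fluorescence was measured at 0 h through 40 h at 8 h intervals.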

A short description of assay [9]: A CellTox Green Cytotoxicity Assay to monitor cytotoxicity in HepG2 cells - 24 hour (AID 1224878). Further: nearly all actives have a fitted effect of over 45% in size. Further: potency means the concentration at half of the fitted maximal effect. The following applies: CellTox Green fluorescence; series mostly up to 76.8 µM. The essentials: as §3
The nature of assay [10]: A CellTox Green Cytotoxicity Assay to monitor cytotoxicity in HepG2 cells - 40 hour (AID 1224879). Further: nearly all actives have a fitted effect of over 40% in size. Further: potency means the concentration at half of the fitted maximal effect. Conditions: CellTox Green fluorescence; series mostly up to 76.8 µM. The essentials: as §3

Results filed as inconclusive are left out. A number with no mark means an inactive call. Activity calls are given as the source filed them. The call rests on the fitted dose curve; in most records, active means well fitted curve in the direction sought with a large enough effect in the repeat runs; inconclusive means weak or mixed curves; inactive means no such curve, though single readings can be large; an effect the other way counts as inactive or inconclusive.

We go through 14 molecules from PubChem BioAssay (Tox21).
On the % scale 0 is the no-effect control and ±100 the full control effect.

As to `Cc1ccc(C(=O)O)cc1`, the Potency entry in assay [1], in assay [2], in assay [3], in assay [5], in assay [6] and in [7] was “inactive” in each case. Moreover, the max response in [4] was 10%.

For `CC(=O)OCC=C(C)C`, the Potency entry in [1], in [2], in assay [3], in assay [5], in [6] and in [7] was “inactive” in each case. For the same molecule, the max response in assay [4] was -1.54%.

For `C=Cc1ccccc1C=C`, the Potency entry in [1], in assay [2], in assay [3], in [5], in [8] and in assay [6] was “inactive” throughout. The Potency entry in assay [9] and in [7] was “inactive” each time. Further, in assay [4], the max response was 16.3%.

With `COc1cc2nc(N3CCN(C(=O)c4ccco4)CC3)nc(N)c2cc1OC`, the cytotoxicity increase in assay [1] is 63.2% [at 15.8 µM]; in [8] it was 29.2% [at 15.8 µM]. Moreover, the activity change, negative = cytotoxicity in assay [2] was -20% [at 15.8 µM]; in [7], 4.25% [at 15.8 µM]. Further, the viability change, negative = cytotoxic in [3] was -0.626% [at 15.8 µM]. In addition, the max response in assay [4] is -18.8%. The activity change in [5] is 21% [at 15.8 µM, stronger effect = higher value]. Besides, the Potency in assay [9] was 7.37 µM (active); in assay [10] it was 10.4 µM (active).

As to `CC1=CCC(=C(C)C)CC1`, the Potency result in assay [1], in assay [2], in assay [3], in [5], in assay [8] and in assay [6] was “inactive” throughout. Moreover, the Potency entry in assay [9], in assay [10] and in assay [7] was “inactive” each time. Further, the max response in assay [4] is -2.74%.

Turning to `OC1CCC(C2CCCCC2)CC1` (configuration not stated), the Potency entry in [1], in assay [2], in [3], in assay [5], in [6] and in [7] was “inactive” in each case. The max response in assay [4] is -6.69%. The Potency in [9] is 43.6 µM (active).

Consider `CC1(C)CCC[C@]2(C)[C@H]3CC(=O)O[C@]3(C)CC[C@@H]12`, for which the Potency in assay [1] and in [5] was 49 µM (active) in each case. In addition, the Potency entry in [2], in [3], in assay [8], in [6], in assay [9] and in [10] was “inactive” throughout. Moreover, in assay [7], the Potency entry is “inactive”. Further, in [4], the max response is -15.3%.

In the case of `O=C1CCCCCCCCCCCCCCCO1`, the Potency in assay [1] is 24.5 µM (active); in assay [5] it was 24.5 µM (active); in [8], 43.6 µM (active); in assay [9], 43.6 µM (active); in assay [10] it was 43.6 µM (active). Besides, the Potency result in assay [2], in assay [3], in assay [6] and in assay [7] was “inactive” throughout. Further, in assay [4], the max response was 4%.

For `ClCCl`, the Potency entry in [1], in assay [2], in assay [3], in assay [5], in assay [8] and in [6] was “inactive” throughout. For the same molecule, the Potency result in assay [9], in assay [10] and in [7] was “inactive” each time. Also, in assay [4], the max response is 10.5%.

On to `Cc1c(C)c([N+](=O)[O-])c(C(C)(C)C)c([N+](=O)[O-])c1C`, for which the Potency result in [1], in [3], in assay [5], in assay [8], in assay [6] and in assay [9] was “inactive” throughout. Moreover, the Potency entry in assay [10] and in assay [7] was “inactive” each time. For the same molecule, the max response in assay [4] is -0.27%.

For `CC(C(=O)O)c1ccc2c(c1)[nH]c1ccc(Cl)cc12` (configuration not stated), the Potency entry in [1], in assay [3], in assay [5], in assay [8], in assay [6] and in [9] was “inactive” each time. Moreover, the Potency result in assay [10] was “inactive”. Also, the max response in assay [4] was 1.73%.

In the case of `O=c1oc2cc(O)ccc2c2oc3cc(O)ccc3c12`, the Potency result in assay [1], in assay [3], in assay [5], in assay [8], in [6] and in assay [9] was “inactive” throughout. Also, the Potency result in assay [10] and in assay [7] was “inactive” throughout. The Potency in assay [2] is 21 µM (active).

As for `OC[C@@H](O)[C@@H](O)CO`, the Potency entry in [1], in assay [3], in assay [5], in assay [8], in [6] and in assay [9] was “inactive” throughout. The Potency result in assay [10] and in assay [7] was “inactive” in each case. The max response in assay [4] was 7.59%.

In the case of `CC[N+](CC)(CC)CCOc1ccc(/C=C/c2ccccc2)cc1`, the Potency was 6.01 µM (active) in assay [1] and 26.8 µM (active) in assay [6]. In addition, the Potency entry in [2], in [3], in assay [8], in [9] and in assay [7] was “inactive” throughout.
